# Where a structure was tested more than once in an assay, its records may differ in their call. The source made the active and inactive calls. Rule for the calls: active = hit-call score of the fitted dose curve at least 0.9, where 1 is the maximum; inactive = score below 0.9.
# Experiments:
# [1] = ATG_GLI_CIS: Attagene CIS-FACTORIAL HepG2 Assay for human Zinc Finger Protein GLI1 (AID 2282945); details: HepG2, Attagene cis-factorial reporter mRNA, GLI element; actives raise or lower the signal
# Method in brief: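 Transiently transfected HepG2 cells report endogenous transcription factor activity via cis-element-driven reporter units. After 24 h compound exposure, reporter mRNA was measured by RT-PCR with capillary electrophoresis; bidirectional fitting against DMSO baseline.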
# [2] = ATG_ISRE_CIS: Attagene CIS-FACTORIAL HepG2 Assay for human Interferon Regulatory Factor 1 (IRF1) binding to an Interferon-Stimulated Response Element (ISRE) (AID 2282948); details: HepG2 ISRE cis-reporter (Attagene), mRNA transcription readout; actives raise or lower the signal
# Method in brief: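 Quantitation relies on labelled RT-PCR fragments separated by capillary electrophoresis. Human HepG2 cells bearing cis-promoter reporter constructs were treated 24 h; DMSO served as baseline for bidirectional fitting.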
# [3] = ATG_M_32_CIS: Attagene CIS-FACTORIAL HepG2 Assay for M32 Transcription Factor (Internal Marker) (AID 2282949); details: HepG2 Attagene cis-factorial M32 reporter, mRNA; actives raise or lower the signal;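 note: background control marker of the multiplexed CIS panel rather than a real target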
# Method in brief: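 Fluorescent capillary electrophoresis peaks of HpaI-digested, FAM-labelled RT-PCR reporter products give the signal. Source: transiently transfected human liver HepG2 cells, 24 h after chemical dosing; bidirectional fitting against DMSO.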
# [4] = ATG_M_06_CIS: Attagene CIS-FACTORIAL HepG2 Assay for M06 Transcription Factor (Internal Marker) (AID 2282950); details: HepG2 Attagene CIS-FACTORIAL M06 internal marker reporter; actives raise or lower the signal
# Method in brief: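 HepG2 liver cells, 24 h exposure. Reporter transcripts from transfected cis-element constructs quantified by RT-PCR/capillary electrophoresis fluorescence. Bidirectional curve fit against DMSO.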
# [5] = molecular target: Hypoxia-inducible factor 1-alpha (Homo sapiens) (UniProt Q16665); assay: ATG_HIF1a_CIS: Attagene CIS-FACTORIAL HepG2 Assay for human Hypoxia Inducible Factor 1 (HIF1A) (AID 2282951); details: HepG2 Attagene cis-factorial HIF1a reporter transcription; actives raise or lower the signal
# Method in brief: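 In this multiplexed cell assay, HepG2 cells bearing transfected cis reporters are dosed for 24 h and reporter mRNA is read by RT-PCR plus capillary electrophoresis; signal increases and decreases are both scored against DMSO.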
# [6] = molecular target: Hepatocyte nuclear factor 6 (Homo sapiens) (UniProt Q9UBC0); assay: ATG_HNF6_CIS: Attagene CIS-FACTORIAL HepG2 Assay for human Hepatocyte Nuclear Factor 6 (HNF6) (AID 2282952); details: HepG2 Attagene cis-factorial HNF6 reporter transcription; actives raise or lower the signal
# Method in brief: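 HepG2, transient MRTU transfection (cis promoters); 24 h chemical exposure; total RNA → oligo(dT) RT → PCR → 6-FAM labelling → HpaI cut → CE; bidirectional fit vs DMSO.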
# [7] = molecular target: Heat shock factor protein 1 (Homo sapiens) (UniProt Q00613); assay: ATG_HSE_CIS: Attagene CIS-FACTORIAL HepG2 Assay for human Heat Shock Transcription Factor 1 (HSE) (AID 2282953); details: HepG2 HSE cis-reporter, Attagene RNA transcription; actives raise or lower the signal
# Method in brief: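 Endogenous transcription factor activity captured via cis-promoter reporter units transfected into HepG2; treatment lasted 24 h. Fluorescence intensity of reporter fragments analysed with bidirectional curve fitting, DMSO baseline.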
# [8] = ATG_MRE_CIS: Attagene CIS-FACTORIAL HepG2 Assay for human Metal Responsive Element (MRE) (AID 2282954); details: HepG2 MRE cis-reporter transcription, Attagene multiplex; actives raise or lower the signal
# Method in brief: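 HepG2 cells transiently transfected with cis-element-driven reporter units; mRNA measured 24 h after dosing. Reporter transcripts quantified by RT-PCR, FAM labelling, HpaI digestion and capillary electrophoresis; bidirectional fit versus DMSO.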
# [9] = ATG_PBREM_CIS: Attagene CIS-FACTORIAL HepG2 Assay for human Phenobarbital-responsive Enhancer Module (PBREM) (AID 2282955); details: HepG2 PBREM cis-reporter, Attagene multiplexed transcription; actives raise or lower the signal
# Method in brief: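 After a 24 h incubation with test chemical, transfected HepG2 cells yield total RNA; reporter-specific RT-PCR products are fluorescently labelled, HpaI-digested and resolved by capillary electrophoresis against ROX size standards.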
# [10] = molecular target: Paired box protein Pax-6 (Homo sapiens) (UniProt P26367); assay: ATG_Pax6_CIS: Attagene CIS-FACTORIAL HepG2 Assay for human Paired Box 6 (PAX6) (AID 2282956); details: HepG2 CIS-FACTORIAL PAX6 reporter transcription, RNA readout; actives raise or lower the signal
# Method in brief: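 After twenty-four hours of chemical exposure, transfected HepG2 cells are harvested for RNA. Cis-promoter reporter transcripts are amplified, fluorescently labelled and sized by capillary electrophoresis, with gain and loss of signal scored against DMSO.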
# [11] = ATG_PXRE_CIS: Attagene CIS-FACTORIAL HepG2 Assay for human Pregnane X Receptor Element (PXRE) (AID 2282957); details: HepG2 Attagene CIS-FACTORIAL PXRE reporter, mRNA; actives raise or lower the signal
# Method in brief: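 Transfect HepG2 with MRTUs (cis promoter elements); dose chemical, incubate 24 h; isolate RNA, RT with oligo(dT), PCR, 6-FAM label, HpaI cut, CE. Gain/loss fit vs DMSO.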
# [12] = ATG_PPRE_CIS: Attagene CIS-FACTORIAL HepG2 Assay for human Peroxisome Proliferator-activated Response Element (PPRE) (AID 2282958); details: HepG2 PPRE cis-element reporter, Attagene transcription factor profiling; actives raise or lower the signal
# Method in brief: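 Multiplexed reporter transcription units under cis-regulatory promoters were transfected into HepG2 cells to capture endogenous factor activity. A 24 h incubation preceded RNA isolation and fluorescent RT-PCR fragment analysis.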
# [13] = ATG_Sox_CIS: Attagene CIS-FACTORIAL HepG2 Assay for human SRY-box transcription factor (SOX) (AID 2282960); details: HepG2 Attagene cis-factorial SOX reporter, mRNA; actives raise or lower the signal
# Method in brief: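 After 24 h of chemical treatment, transfected HepG2 reporter cells are lysed for total RNA. Transcript levels come from RT-PCR with labelled primer extension and capillary electrophoresis, analysed bidirectionally versus DMSO.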
# [14] = molecular target: Transcription factor Sp1 (Homo sapiens) (UniProt P08047); assay: ATG_Sp1_CIS: Attagene CIS-FACTORIAL HepG2 Assay for human Specificity Protein 1 (Sp1) (AID 2282961); details: HepG2 Sp1 cis-reporter transcription, actives raise or lower the signal
# Method in brief: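 Sp1-driven reporter mRNA, read as capillary electrophoresis fluorescence after RT-PCR, in transiently transfected HepG2 cells dosed for 24 h; signal change in either direction relative to DMSO.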
# [15] = ATG_SREBP_CIS: Attagene CIS-FACTORIAL HepG2 Assay for human Sterol Regulatory Element Binding (SREBP) (AID 2282962); details: HepG2 Attagene cis-factorial SREBP reporter, mRNA; actives raise or lower the signal
# Method in brief: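 Twenty-four hours after chemical dosing of transfected HepG2 cultures, reporter RNA was converted to cDNA, amplified, end-labelled with 6-FAM and resolved by capillary electrophoresis. Responses were fitted relative to DMSO.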
# [16] = ATG_TA_CIS: Attagene CIS-FACTORIAL HepG2 Assay for human TA Basal Promoter (AID 2282964); details: HepG2 Attagene CIS-factorial TA basal promoter reporter; actives raise or lower the signal
# Method in brief: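 Fluorescence from labelled RT-PCR reporter fragments, separated by capillary electrophoresis, gives the signal. Cells: HepG2 transiently carrying multiple reporter units, 24 h chemical dosing. Gain or loss relative to DMSO.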
# [17] = ATG_GRE_CIS: Attagene CIS-FACTORIAL HepG2 Assay for human Glucocorticoid Response Elements (GRE) (AID 2282947); details: HepG2 GRE cis-reporter, Attagene multiplex mRNA; actives raise or lower the signal
# Method in brief: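 Transiently transfected HepG2 cells carrying GRE cis-reporter units (endogenous TF activity) dosed 24 h; reporter mRNA quantified by RT-PCR, 6-FAM labelling, HpaI digestion and capillary electrophoresis. Bidirectional fit versus DMSO baseline.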
# [18] = molecular target: Bile acid receptor (Homo sapiens) (UniProt Q96RI1); assay: ATG_IR1_CIS: Attagene CIS-FACTORIAL HepG2 Assay for human Nuclear Receptor Subfamily 1 Group H Member 4 (NR1H4), IR1 submotif (AID 2282946); details: IR1 reporter transcription, actives raise or lower the signal
# Method in brief: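 HepG2 cells transiently transfected with multiple cis-promoter-driven reporter units to measure endogenous transcription factor activity; 24 h exposure. Reporter mRNA read by RT-PCR, FAM labelling, HpaI digestion and capillary electrophoresis. Bidirectional fit versus DMSO.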
# [19] = molecular target: Signal transducer and activator of transcription 3 (Homo sapiens) (UniProt P40763); assay: ATG_STAT3_CIS: Attagene CIS-FACTORIAL HepG2 Assay for human Signal Transducer and Activator of Transcription 3 (STAT3) (AID 2282963); details: HepG2, Attagene cis-factorial STAT3 reporter transcription; actives raise or lower the signal
# Method in brief: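 HepG2 cells transiently transfected with multiple cis-element-driven reporter units report endogenous transcription factor activity. After 24 h compound exposure, reporter mRNA is measured by RT-PCR, 6-FAM labelling, HpaI digestion and capillary electrophoresis. Fitted bidirectionally versus DMSO.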
# Paired box protein Pax-6 (Homo sapiens), sequence (P26367 whole entry, looked up): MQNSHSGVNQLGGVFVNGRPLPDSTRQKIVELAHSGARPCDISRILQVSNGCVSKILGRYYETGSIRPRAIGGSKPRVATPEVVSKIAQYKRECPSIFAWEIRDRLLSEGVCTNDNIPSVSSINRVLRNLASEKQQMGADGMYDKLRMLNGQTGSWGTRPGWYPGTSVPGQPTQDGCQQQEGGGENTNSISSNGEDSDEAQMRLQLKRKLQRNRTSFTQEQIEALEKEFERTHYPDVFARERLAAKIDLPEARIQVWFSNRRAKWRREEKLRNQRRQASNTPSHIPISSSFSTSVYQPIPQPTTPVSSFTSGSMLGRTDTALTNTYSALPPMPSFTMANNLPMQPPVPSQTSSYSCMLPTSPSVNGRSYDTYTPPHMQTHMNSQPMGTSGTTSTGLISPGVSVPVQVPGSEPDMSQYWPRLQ
# Hypoxia-inducible factor 1-alpha (Homo sapiens), sequence (Q16665 whole entry, looked up): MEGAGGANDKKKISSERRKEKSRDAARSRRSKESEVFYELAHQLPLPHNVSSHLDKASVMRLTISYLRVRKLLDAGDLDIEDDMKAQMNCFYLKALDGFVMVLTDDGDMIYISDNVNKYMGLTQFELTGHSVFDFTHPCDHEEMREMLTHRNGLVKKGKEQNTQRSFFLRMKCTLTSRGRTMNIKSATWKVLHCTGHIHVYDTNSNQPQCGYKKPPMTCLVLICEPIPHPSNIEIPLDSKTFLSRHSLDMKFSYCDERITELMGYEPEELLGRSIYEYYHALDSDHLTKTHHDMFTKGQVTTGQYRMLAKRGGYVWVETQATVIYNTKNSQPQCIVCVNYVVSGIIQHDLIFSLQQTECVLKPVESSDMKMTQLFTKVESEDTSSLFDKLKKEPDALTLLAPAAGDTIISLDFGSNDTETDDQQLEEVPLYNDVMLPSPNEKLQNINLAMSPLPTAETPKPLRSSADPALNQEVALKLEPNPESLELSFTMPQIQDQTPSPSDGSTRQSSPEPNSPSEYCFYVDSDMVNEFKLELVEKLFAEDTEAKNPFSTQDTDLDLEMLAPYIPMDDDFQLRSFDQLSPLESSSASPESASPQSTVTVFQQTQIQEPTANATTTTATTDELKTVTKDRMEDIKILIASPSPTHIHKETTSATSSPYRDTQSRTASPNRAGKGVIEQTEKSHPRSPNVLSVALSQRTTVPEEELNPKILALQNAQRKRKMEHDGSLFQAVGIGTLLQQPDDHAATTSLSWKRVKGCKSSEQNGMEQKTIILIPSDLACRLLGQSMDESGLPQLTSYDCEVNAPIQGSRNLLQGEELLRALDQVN
# Hepatocyte nuclear factor 6 (Homo sapiens), sequence (Q9UBC0 whole entry, looked up): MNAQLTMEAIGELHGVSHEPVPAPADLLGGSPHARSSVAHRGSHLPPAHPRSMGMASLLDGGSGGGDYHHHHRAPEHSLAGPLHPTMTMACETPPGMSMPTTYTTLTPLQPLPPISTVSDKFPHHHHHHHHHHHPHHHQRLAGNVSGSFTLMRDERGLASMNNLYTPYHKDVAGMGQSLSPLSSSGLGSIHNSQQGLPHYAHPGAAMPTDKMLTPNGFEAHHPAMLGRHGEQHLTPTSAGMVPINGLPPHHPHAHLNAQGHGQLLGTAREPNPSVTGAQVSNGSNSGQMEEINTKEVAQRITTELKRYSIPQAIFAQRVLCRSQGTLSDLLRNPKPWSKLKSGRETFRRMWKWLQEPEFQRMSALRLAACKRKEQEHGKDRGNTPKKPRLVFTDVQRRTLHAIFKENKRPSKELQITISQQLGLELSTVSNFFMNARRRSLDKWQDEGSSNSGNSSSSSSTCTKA
# Heat shock factor protein 1 (Homo sapiens), sequence (Q00613 whole entry, looked up, the tested form may be a part): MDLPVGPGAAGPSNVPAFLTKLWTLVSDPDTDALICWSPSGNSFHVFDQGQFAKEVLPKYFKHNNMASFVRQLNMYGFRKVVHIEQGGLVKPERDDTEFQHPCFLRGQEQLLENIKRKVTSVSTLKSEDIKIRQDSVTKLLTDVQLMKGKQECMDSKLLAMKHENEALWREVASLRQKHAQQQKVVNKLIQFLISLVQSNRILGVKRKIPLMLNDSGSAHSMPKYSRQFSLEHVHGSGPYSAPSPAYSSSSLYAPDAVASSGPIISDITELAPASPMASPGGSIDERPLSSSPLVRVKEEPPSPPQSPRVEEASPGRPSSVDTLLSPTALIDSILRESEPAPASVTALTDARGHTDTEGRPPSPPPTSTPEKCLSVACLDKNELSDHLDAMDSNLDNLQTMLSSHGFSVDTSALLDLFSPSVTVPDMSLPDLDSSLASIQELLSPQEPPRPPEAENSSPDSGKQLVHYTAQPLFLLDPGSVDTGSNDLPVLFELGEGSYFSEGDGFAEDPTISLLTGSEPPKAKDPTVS
# Transcription factor Sp1 (Homo sapiens), sequence (P08047 whole entry, looked up): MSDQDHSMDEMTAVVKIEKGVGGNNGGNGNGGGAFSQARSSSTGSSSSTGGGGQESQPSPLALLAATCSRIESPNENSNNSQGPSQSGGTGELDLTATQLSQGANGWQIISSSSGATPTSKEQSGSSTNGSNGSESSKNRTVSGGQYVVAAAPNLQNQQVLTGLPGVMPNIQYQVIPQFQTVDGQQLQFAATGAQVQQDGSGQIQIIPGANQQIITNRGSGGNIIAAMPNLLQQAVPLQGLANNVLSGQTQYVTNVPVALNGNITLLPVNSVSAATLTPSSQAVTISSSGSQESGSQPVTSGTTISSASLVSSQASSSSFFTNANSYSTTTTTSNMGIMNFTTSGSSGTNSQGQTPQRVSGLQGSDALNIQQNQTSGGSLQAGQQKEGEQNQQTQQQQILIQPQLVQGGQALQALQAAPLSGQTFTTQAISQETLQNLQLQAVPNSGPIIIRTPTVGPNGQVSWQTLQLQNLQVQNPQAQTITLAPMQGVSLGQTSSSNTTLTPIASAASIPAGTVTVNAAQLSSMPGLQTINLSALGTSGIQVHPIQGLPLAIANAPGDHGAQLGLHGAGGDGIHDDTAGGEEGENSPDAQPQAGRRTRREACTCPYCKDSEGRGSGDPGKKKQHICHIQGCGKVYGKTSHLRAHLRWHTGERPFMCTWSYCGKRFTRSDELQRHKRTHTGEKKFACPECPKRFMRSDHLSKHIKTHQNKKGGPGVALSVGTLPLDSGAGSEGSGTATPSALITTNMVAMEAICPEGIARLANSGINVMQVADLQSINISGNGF
# Signal transducer and activator of transcription 3 (Homo sapiens), sequence (P40763 whole entry, looked up): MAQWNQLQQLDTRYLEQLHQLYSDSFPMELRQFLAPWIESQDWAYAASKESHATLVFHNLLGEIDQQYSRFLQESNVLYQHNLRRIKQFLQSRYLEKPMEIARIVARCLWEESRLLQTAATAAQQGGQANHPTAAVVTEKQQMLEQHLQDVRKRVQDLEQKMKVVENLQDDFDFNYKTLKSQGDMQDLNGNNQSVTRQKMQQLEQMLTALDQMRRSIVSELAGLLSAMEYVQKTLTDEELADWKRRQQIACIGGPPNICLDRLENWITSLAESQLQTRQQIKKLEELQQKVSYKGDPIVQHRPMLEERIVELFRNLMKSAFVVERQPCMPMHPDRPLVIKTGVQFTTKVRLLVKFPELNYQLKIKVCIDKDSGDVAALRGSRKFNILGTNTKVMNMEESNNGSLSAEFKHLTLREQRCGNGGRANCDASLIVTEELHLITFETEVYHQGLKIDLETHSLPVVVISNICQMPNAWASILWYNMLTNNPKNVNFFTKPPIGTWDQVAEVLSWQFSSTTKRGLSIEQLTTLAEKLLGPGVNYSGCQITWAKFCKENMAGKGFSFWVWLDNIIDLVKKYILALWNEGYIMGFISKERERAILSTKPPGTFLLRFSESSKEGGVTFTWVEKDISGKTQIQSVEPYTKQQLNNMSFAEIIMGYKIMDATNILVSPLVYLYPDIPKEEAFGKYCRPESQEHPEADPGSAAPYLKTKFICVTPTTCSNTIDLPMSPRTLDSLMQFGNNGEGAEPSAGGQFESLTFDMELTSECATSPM
# Bile acid receptor (Homo sapiens), sequence (Q96RI1 whole entry, looked up): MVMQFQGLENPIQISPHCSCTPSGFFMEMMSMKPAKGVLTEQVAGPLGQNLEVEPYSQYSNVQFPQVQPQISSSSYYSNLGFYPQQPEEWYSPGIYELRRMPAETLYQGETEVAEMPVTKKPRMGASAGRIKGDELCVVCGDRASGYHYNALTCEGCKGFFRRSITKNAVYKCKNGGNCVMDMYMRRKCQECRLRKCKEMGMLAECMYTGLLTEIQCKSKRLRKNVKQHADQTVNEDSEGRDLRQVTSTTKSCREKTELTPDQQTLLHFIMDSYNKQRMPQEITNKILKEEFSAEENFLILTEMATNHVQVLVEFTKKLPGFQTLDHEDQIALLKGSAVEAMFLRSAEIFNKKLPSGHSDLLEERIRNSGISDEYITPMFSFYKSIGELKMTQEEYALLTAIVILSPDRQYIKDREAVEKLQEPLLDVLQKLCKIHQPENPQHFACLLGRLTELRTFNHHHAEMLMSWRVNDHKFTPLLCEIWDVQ
smiles,measurement,setting,value
O=C(O)CCCOc1ccc(Cl)cc1Cl,outcome,[1],inactive
same,outcome,[2],inactive
same,outcome,[3],inactive
same,outcome,[4],inactive
same,outcome,[5],inactive
same,outcome,[6],inactive
same,outcome,[7],inactive
same,outcome,[8],inactive
same,outcome,[9],inactive
same,outcome,[10],inactive
same,AC50,[11],27.1 µM (active)
same,outcome,[11],inactive
same,AC50,[12],22.9 µM (active)
same,outcome,[12],inactive
same,outcome,[13],inactive
same,outcome,[14],inactive
same,outcome,[15],inactive
same,outcome,[16],inactive
C#CCN1C(=O)COc2cc(F)c(N3C(=O)C4=C(CCCC4)C3=O)cc21,outcome,[1],inactive
same,outcome,[17],inactive
same,outcome,[2],inactive
same,outcome,[3],inactive
same,outcome,[4],inactive
same,outcome,[5],inactive
same,outcome,[6],inactive
same,outcome,[7],inactive
same,outcome,[8],inactive
same,outcome,[9],inactive
same,outcome,[10],inactive
same,AC50,[11],23.8 µM (active)
same,AC50,[12],12.5 µM (active)
same,outcome,[13],inactive
same,outcome,[14],inactive
same,outcome,[15],inactive
same,outcome,[16],inactive
O=C1c2ccccc2C(=O)N1SC(Cl)(Cl)Cl,outcome,[1],inactive
same,outcome,[18],inactive
same,outcome,[2],inactive
same,outcome,[3],inactive
same,outcome,[4],inactive
same,outcome,[5],inactive
same,outcome,[6],inactive
same,outcome,[7],inactive
same,outcome,[8],inactive
same,outcome,[9],inactive
same,outcome,[10],inactive
same,AC50,[11],15.8 µM (active)
same,outcome,[12],inactive
same,outcome,[13],inactive
same,outcome,[14],inactive
same,outcome,[15],inactive
same,outcome,[16],inactive
CCOC1Oc2ccc(OS(C)(=O)=O)cc2C1(C)C (stereo not drawn),outcome,[1],inactive
same,outcome,[2],inactive
same,outcome,[3],inactive
same,outcome,[4],inactive
same,outcome,[5],inactive
same,outcome,[6],inactive
same,AC50,[8],50 µM (active)
same,AC50,[9],34 µM (active)
same,outcome,[10],inactive
same,AC50,[11],5.08 µM (active)
same,AC50,[12],30.8 µM (active)
same,outcome,[13],inactive
same,outcome,[14],inactive
same,outcome,[15],inactive
same,outcome,[19],inactive
same,outcome,[16],inactive

# Reference: PubChem BioAssay (EPA / NIEHS)
